Compound activity deposited in PubChem by National Center for Advancing Translational Sciences (NCATS).
A selection: hits, their analogues and other compounds. The true share with any hit is near 13%.
HCV inh: qHTS Assay for Inhibitors of Hepatitis C Virus (HCV). actives 3.4% (n = 340,000). Huh7.5.1 HCVcc-Cre infection, luciferase reporter, 44 h. Potency, µM (series often up to 41.8 µM), without a hit: at the top dose activity change, negative = inhibition, most hits filed as inhibitors; further: potency means the concentration at half of the fitted maximal effect
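Cells seeded at 1,000/well and cultured 4 h, then compounds added followed by HCVcc-Cre virus (~0.5 moi). After 44 h further culture, luciferase substrate was added, plates held 15 min at room temperature, and luminescence read for 15 sec.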
Pf growth 96h: Primary qHTS for delayed death inhibitors of the malarial parasite plastid, 96 hour incubation | P. falciparum luciferase reporter growth, 96 h | Potency, µM (highest dose often 28.7 µM), without a hit: top-dose activity change, negative = inhibition, hits mostly inhibitors | actives 6.9% (n = 320,000); further: potency means the concentration at half of the fitted maximal effect
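96 h incubation, 37 C, 5% CO2, of luciferase-reporter P. falciparum-infected RBCs (2% hematocrit, 0.05% parasitemia final) with test compounds; endpoint luminescence.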
Pf growth 48h: Primary qHTS for delayed death inhibitors of the malarial parasite plastid, 48 hour incubation. Potency, µM (top dose mostly 28.7 µM), inactives show at the highest dose activity change, negative = inhibition, hits mostly inhibitors. actives 5.9% (n = 310,000). P. falciparum luciferase growth in erythrocytes, 48 h; further: potency means the concentration at half of the fitted maximal effect
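Cell-based growth assay: transgenic P. falciparum expressing firefly luciferase, cultured in red cells within RPMI 1640 containing 0.5% w/v Albumax, 24 mM bicarbonate and gentamycin. A drop in luciferase activity indicates inhibition.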
HCMV antiviral: qHTS Assay for inhibitors of the human cytomegalovirus (HCMV). AID 1259415, 2018. HFF cells, HCMV-luciferase reporter, 72 h; stronger effect = lower value. activity change, negative = inhibition, % at 57.5 µM. actives 4.5% (n = 410,000); in the data active means activity change below about -60%; inconclusive means no clear call, values can overlap the other calls; inactive means above about -39%
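Cell-based, HFFs, 1000 cells/well, 16 h 37C; cpds in DMSO + HCMV-luc, MOI 1 PFU/cell; 72 h 37C; OneGlo luminescence after 5 min RT; norm. to buffer vs Salinomycin 10uM.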
Starred values were filed as active, the others as inactive; ? = inconclusive; nt = not tested or not shown; + = active, no number; [ ] = another dose, or the depositor's remark. Unless noted, the call rests on the fitted dose curve; in most records, active means well fitted inhibition curve with a large enough effect; inconclusive means small, poorly fitted or top-dose-only effect, or another doubt; inactive means no such curve, though single readings can be large or run the other way. On the % scale 0 is the no-effect control and ±100 the full control effect.

SMILES	HCV inh	Pf growth 96h	Pf growth 48h	HCMV antiviral
Cc1ccc(N2CCN(S(=O)(=O)c3ccc(Cl)c4ccccc34)CC2)c(C)c1	nt	nt	nt	9
Cc1nnc(N/N=C/c2cccc(OCc3ccc(Cl)c(Cl)c3)c2)n1N	-17%	?	13µM*	-14
Cc1cc(NC(=O)CSc2nc3ccccc3cc2C#N)no1	5%	12%	21%	-11
CCOc1ccccc1NC(=O)CSc1nc2cc(OC)c(OC)cc2c2nc(CCn3c(C)nc4ccccc43)nn12	nt	nt	nt	-93*
CCOc1ccccc1C(=O)Nc1c(C(=O)Nc2ccc(F)cc2)oc2ccccc12	nt	nt	nt	-62*
COc1cc([N+](=O)[O-])c(OC)cc1Nc1ccccc1C(=O)O	nt	nt	nt	-4
CCC(=O)OCCCNc1nc(-c2ccc(Cl)cc2)nc2ccccc12	nt	nt	nt	30
COc1cccc(CNCCc2ccccc2)c1OC	-3%	6%	-23%	?
c1csc(-c2csc3nc(CN4CCOCC4)nc(NCc4ccc5c(c4)OCO5)c23)c1	?	8.3µM*	?	-23
COc1cccc(CNc2ncc(C(=O)Nc3cc(OC)c(OC)c(OC)c3)c(C)n2)c1	?	?	10µM*	31
O=C(Nc1ccccc1C(F)(F)F)c1ccc(CN2CCC(Cc3ccccc3)CC2)cc1	?	10µM*	13µM*	2
CCn1c2ccccc2c2cc(/C=N/NC(=O)c3cccc(C)c3)ccc21	?	28%	?	20
CC1C(=O)C(C)C(c2ccc3c(c2)OCO3)NC1c1ccc2c(c1)OCO2 (stereo not drawn)	7%	23%	10µM*	?
CN1CCC(Nc2nc(Br)cnc2N)CC1	nt	nt	nt	10
NS(=O)(=O)c1ccc(NC2=CC(=O)C(=O)c3ccccc32)cc1	16µM*	10µM*	?	50
CC1CCCN(C2=C(NS(=O)(=O)c3ccc(Cl)cc3)C(=O)c3ccccc3C2=O)C1 (stereo not drawn)	-7%	12µM*	?	48
CCN1/C(=C/C(C)=O)Sc2ccc(OC)cc21	3%	?	8%	1
COc1ccc(Cl)cc1CNCCCSc1ncccn1	3%	?	?	23
Cn1c(CNc2ccccn2)c(C#N)c2ccccc21	11µM*	?	-4%	14
CCc1ccc(Sc2cc(C(=O)NCCCN3CCC(C)CC3)c3ccccc3n2)cc1	nt	nt	nt	-77*
c1ccc(-c2cc(NCCN3CCCCC3)c3ccccc3n2)cc1	?	?	-14%[0.00184 µM]	-100*
CNC(=O)c1cc(NC(=O)CCn2nc(-c3ccccc3)c3ccccc3c2=O)ccc1OC	-22%	0.83µM*	2.1µM*	49
CCCCc1ccc(-n2nc3cc(C)c(NC(=O)Cc4ccccc4)cc3n2)cc1	nt	nt	nt	-24
CCC(C(=O)Nc1cc(Cl)c(OC)cc1OC)c1ccccc1 (stereo not drawn)	?	17%	-40%[1.15 µM]	-18
Cc1ccc(CNC(=O)CCCn2c(=O)c3ccccc3n(CC(=O)C(C)(C)C)c2=O)cc1	nt	nt	nt	9
SMILES	HCV inh	Pf growth 96h	Pf growth 48h	HCMV antiviral
CC(C)Oc1cccc(C(=O)NC(=S)Nc2cccc(C(F)(F)F)c2)c1	-14%	65%	57%	-40
COc1ccc(-c2nc3scc(CCNS(=O)(=O)c4ccc5c(c4)OCCO5)n3n2)cc1	nt	nt	nt	-24
CCCCN1CC(=O)N2[C@H]3c4cc(Cl)ccc4OC[C@@H]3[C@H](C(=O)OCC)[C@]2(C)C1=O	5%	?	?	-20
CCOC(=O)c1ccccc1NC(=O)Cn1cc(C(=O)c2cccc(OC)c2)c(=O)c2ccc(C)nc21	nt	nt	nt	8
Cc1cccc(N2CCN(C(=O)c3cnn(-c4ccc(F)cc4F)c3C3CCN(C(=O)OC(C)(C)C)CC3)CC2)c1C	nt	nt	nt	0
COc1ccc(C(=O)NCc2nnc(SCC(=O)Nc3ccc(C)cc3)n2-c2ccccc2)cc1	nt	nt	nt	-11
COC(=O)c1cc(Cl)c(NC(=O)c2ccc(F)cc2)cc1OC	16%	9.3µM*	21%	-14
COC(=O)CCCNC(=O)CC1C(=O)NCCN1Cc1ccoc1 (stereo not drawn)	28%	13µM*	32%	-6
CCOC(=O)c1ccc(Nc2nc(C)cc(C)n2)cc1	-16%	18%	-29%[0.00184 µM]	40
Cc1ccc(Nc2cc(C)c(C#N)c3nc4ccccc4n23)cc1Cl	nt	nt	nt	10
COc1cc2c(cc1OC)C1O[C@](c3ccsc3)(C2)OC2=C1C(=O)OC1(CCCCC1)C2	nt	1.3µM*	?	nt
Cc1ccc2c(c1)c1nc3ccccc3nc1n2C	11µM*	2%	0%	241
Cc1cc(NC(=O)C(C)Oc2ccc(Cl)cc2Cl)no1 (stereo not drawn)	-2%	1.7µM*	8%	-27
Cc1cc(CN2CCN(CCC#N)CC2)c(O)c(C2(C)CCCCC2)c1	8%	11%	9.3µM*	-9
CCOC(=O)C1CCC(CN(Cc2c(Cl)cccc2Cl)S(=O)(=O)c2ccc(F)cc2)CC1 (stereo not drawn)	nt	nt	nt	-27
CCOC(=O)c1ccccc1NC(=O)Nc1ccc(OC)c(OC)c1	7%	nt	26%	17
CC(C)COc1cccc(C(=O)Nc2ccc(-c3nc4ncccc4o3)cc2)c1	nt	nt	nt	7
CC1=CC(=C(C#N)c2nc3ccccc3s2)C=C(C)N1Cc1ccco1	?	nt	3.3µM*	58
O=C(NCCC1=CCCCC1)C(c1ccccc1)c1ccccc1	4%	?	?	-2
COc1ccc2nc3sc(C(=O)NCCCN4CCc5ccccc5C4)cc3cc2c1	10µM*	35%	?	79
CCOC(=O)/C=C/[C@H](CCCCOCc1ccccc1)NC(=O)C(F)(F)F	nt	nt	nt	9
c1csc(C(c2nnnn2C2CCCC2)N2CCCC3(CCCCC3)C2)c1 (stereo not drawn)	?	nt	2.1µM*	-5
Fc1ccc(CSc2ncnc3ccccc23)cc1	3%	11%	25%	-68*
Cc1cccc(Cn2c(C)nc3c(N)c(C)c(C)cc32)c1	-18%	?	10µM*	-40
CCCCC(=O)Nc1ccc(C(=O)OC2CCCCC2)cc1	?	nt	10µM*	-96*
COC(=O)C1=CN(c2cccc(C)c2)C=C(C(=O)OC)C1c1cc(OC)c(O)c([N+](=O)[O-])c1	3%	?	8.3µM*	118
COc1ccc(CN2CC[C@H]3C=CCc4cccc(c43)C2)cc1	?	?	3.7µM*	-27
COc1ccc(NC(=O)CC2Oc3ccc(C)cc3NC2=O)cc1Cl (stereo not drawn)	nt	nt	nt	-13
